# Assay results reported in PubChem BioAssay AID588342 (National Center for Advancing Translational Sciences (NCATS), 2011).
# Among all 360,000 compounds or so, about 25,000 (6.9%) were called active. Another 9% or so got no clear call; they are omitted. Calls follow the shape of the dose curve; as a rule, active = well fitted inhibition curve with a large enough effect; inconclusive = small, poorly fitted or top-dose-only effect; inactive = flat fitted curve, though single readings scatter. The list comes from a sample in which actives are over-represented; it also holds similar structures and randomly drawn compounds.
# Target: Luciferin 4-monooxygenase (Photinus pyralis) (UniProt P08659)
# Sequence (P08659 whole entry, looked up): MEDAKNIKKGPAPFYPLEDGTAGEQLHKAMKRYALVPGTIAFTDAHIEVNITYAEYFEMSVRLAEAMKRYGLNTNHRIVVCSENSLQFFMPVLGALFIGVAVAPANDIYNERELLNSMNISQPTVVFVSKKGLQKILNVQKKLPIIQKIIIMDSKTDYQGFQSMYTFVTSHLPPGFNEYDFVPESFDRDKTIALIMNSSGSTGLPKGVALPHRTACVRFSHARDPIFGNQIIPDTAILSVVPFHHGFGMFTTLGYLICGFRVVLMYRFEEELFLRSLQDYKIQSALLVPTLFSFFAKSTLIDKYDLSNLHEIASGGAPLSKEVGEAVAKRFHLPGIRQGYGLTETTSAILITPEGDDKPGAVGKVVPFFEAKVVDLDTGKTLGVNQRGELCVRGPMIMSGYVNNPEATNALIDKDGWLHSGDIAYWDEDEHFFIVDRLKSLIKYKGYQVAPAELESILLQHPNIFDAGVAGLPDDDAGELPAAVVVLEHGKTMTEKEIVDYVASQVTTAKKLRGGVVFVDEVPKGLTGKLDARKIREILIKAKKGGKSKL
# Assay: qHTS profiling assay for firefly luciferase inhibitor/activator using purifed enzyme and Km concentrations of substrates (counterscreen for miR-21 project); also: nearly all actives have a fitted effect of over 55% in size;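 as to activity change, negative = inhibition: plate controls were vehicle for no effect and reference inhibitor for full effect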
# Settings: purified FLuc, luminescence inhibition; series mostly up to 57.5 µM; activity change, negative = inhibition: at the top concentration
# Source text: MLPCN Grant: 1 R21 NS059478-01 (miR-21 grant) Assay Provider: NCGC NCGC Assay Overview: Firefly (Photinus pyralis) luciferase is one of the most commonly used transcriptional reporters for a number of reasons. It is considered one of the more dynamically responsive reporters -that is, responsive to changes in reporter transcription - as it requires no post-translational modifications and is enzymatically active directly after protein synthesis (Wood, 1998). Additionally, the half-life of the luciferase protein is short relative to other reporter-gene products (Wood, 1995). Whereas reporters with long half-lives potentially allow for increased signal due to accumulation of reporter-gene product, once accumulated in the cell, dynamic changes in reporter-gene expression may be difficult to detect(Fan and Wood, 2007; Almond et al., 2004). It has been shown that wild-type P. pyralis luciferase has a half-life of approximately […] hours in mammalian cells (Thompson et al., 1991). Firefly luciferase reporter-gene assays are also generally considered one of the most sensitive assay types (Wood, 1995; Wood, 1998). Although light produced in a bioluminescence reaction is of lower intensity than that produced during fluorescence emission, this is offset by little to no background light inherent to luminescent assays. Thus the luciferase reporter can be expressed at much lower levels than fluorescent proteins while still providing robust signal. # However, it was initially observed, in 1991, by Thompson et al., that compounds that resemble the substrates of firefly luciferase (FLuc) can act as competitive inhibitors of the enzyme, and that these compounds, upon interaction with luciferase in the cell, can actually stabilize the protein and increase its half-life. Accumulated intracellular FLuc protein can be measured as an increase in luminescence signal, upon addition of detection reagents (which contain high concentrations of FLuc substrates) commonly used in high-throughput screening. In cell-based reporter gene assays that use FLuc as the reporter gene to quantitate the potential influence of a given compound against the target biology, this apparent increase in luminescence can mistakenly be interpreted as identification of a compound that is active against the target of interest. This is the case for the miR-21 FLuc reporter gene assay used to identify inhibitors of the miR-21 pathway (PubChem AID 2289) - compounds of interest will inhibit miR-21 biogenesis/expression or activity, and are identified by causing an increase in luminescence, due to increased FLuc translation. However, FLuc inhibitory compounds that stabilize the FLuc protein will give an identical read-out, making it difficult to distinguish compounds that are active against the target from those active against FLuc. Previous profiling work to determine the prevalence of compounds that affect FLuc enzymatic activity (PubChem AID 411) identified that ~3% of the MLSMR library (then at ~72K) inhibited FLuc. […] Since the MLSMR had grown to ~350K compounds, and since it was expected that a significant percentage of compounds found active in the miR-21 FLuc assay would be FLuc inhibitors, the library was screened for activity against FLuc using a biochemical assay of purified FLuc and KM concentrations of FLuc substrates (D-luciferin and ATP).
# NCGC Assay Protocol Summary: Reagents: 50mM Tris acetate, pH 7.5; 10mM Mg acetate; 10uM D-luciferin (Sigma #L9504); 10uM ATP; 0.01% Tween-20; 0.05% BSA; 10nM P. pyralis luciferase (Sigma #L9506) Control compounds used were two known firefly luciferase inhibitors (compounds (2) and (5) in Auld et al., 2010), and DMSO. […]
Structure (SMILES),"activity change, negative = inhibition",Potency
COc1cc(CO)ccc1OCC(=O)Nc1cccc2ccccc12,,10.7 µM (active)
CCOC(=O)c1ccc(-c2ccc(/C=C(\C#N)C(=O)Nc3ccc(C)cc3)o2)cc1,-3.16% (inactive),
COc1ccc2c(c1)C(c1cccs1)=NNC(c1cccnc1)=N2,-0.0149% (inactive),
c1ccc(CSCCc2ccncc2)cc1,3.4% (inactive),
C=CCn1c(SCC(=O)NC(=O)Cc2ccccc2)nc2ccccc2c1=O,2.08% (inactive),
Cc1ccc(NC(=O)CN2CCc3ccccc3C2)cc1C,-21.8% (inactive),
O=C(CN1CCN(c2nc(-c3ccccc3)cs2)CC1)NCc1ccc2c(c1)OCO2,-1.74% (inactive),
CC(=O)c1ccc(NC(c2ccc(F)cc2)c2nnc(-c3ccccc3)o2)cc1 (configuration not stated),-2.01% (inactive),
CC(=O)Nc1ccc(S(=O)(=O)N2CCn3cccc3C2C)cc1 (configuration not stated),-1.34% (inactive),
Cc1cccc(-n2cc(CN3CCN(C(=O)c4ncn[nH]4)CC3)c(-c3cccc(F)c3)n2)c1,,13.5 µM (active)
COc1cccc(CNC(=O)CSc2c3c(nc4cc(Cl)ccc24)CCCC3)c1,-4.18% (inactive),
CCS(=O)(=O)N1Cc2ccccc2CC1C(=O)Nc1nc2ccc(F)cc2s1 (configuration not stated),,15.1 µM (active)
O=C(COC(=O)c1ccccc1Cl)NC1CCCCCCC1,,12 µM (active)
CCC(=O)OCCNc1nc(-c2ccccc2)nc2ccccc12,-4.01% (inactive),
O=C1CC(c2nnc(Cc3ccc(Cl)cc3)o2)CN1c1ccccc1 (configuration not stated),-8.02% (inactive),
O=C1c2ccccc2C(=O)N1CCCc1nc(-c2ccccc2)no1,-2.23% (inactive),
Cc1cc(C)cc(NC(=O)c2cnc3sc(N4CCCC4)nn3c2=O)c1,-2.76% (inactive),
CCOc1ccc(CNC(=O)c2cc(-c3ccc(Cl)s3)nc3ccccc23)cc1,-1.03% (inactive),
COc1ccc(-n2c(=O)c3ccccc3n(Cc3ccccc3Cl)c2=O)cc1,-3.28% (inactive),
CCn1cc(C(=O)NCc2ccccc2)c(=O)c2cc(S(=O)(=O)N3CCCCC3)ccc21,-1.44% (inactive),
COC(=O)c1ccc(NC(=O)c2ccccc2NS(=O)(=O)c2ccccc2)cc1,,16.9 µM (active)
Cc1nc(NC(=O)c2cccc(Cl)c2)sc1-c1csc(Nc2cccc(Cl)c2)n1,-19.1% (inactive),
O=C(COC(=O)c1cc(S(=O)(=O)N2CCOCC2)ccc1Cl)NCCc1ccccc1,4.26% (inactive),
Nc1nc(COC(=O)CCC(=O)c2ccc(Cl)cc2)nc(Nc2ccccc2)n1,-5.03% (inactive),
C=CC(=O)OCCOCCOCCOCCOC(=O)C=C,3.63% (inactive),
Cc1ccccc1C(=O)Nc1nnc(S(=O)(=O)N(C)c2ccc(Cl)cc2)s1,-8.25% (inactive),

Structure (SMILES),"activity change, negative = inhibition",Potency
Cc1cccc(NC(=O)N2CCC(CN3CCc4ccccc4C3)CC2)c1C,-0.966% (inactive),
O=C(CSc1nnc2c(n1)[nH]c1ccccc12)NC1CCCCC1,-1.35% (inactive),
O=C(Nc1ccc(F)cc1F)c1cnn(-c2ccc(F)cc2)c1-n1cccc1,0.499% (inactive),
O=Cc1ccc(Oc2cccc(C(F)(F)F)c2)nc1,-3.32% (inactive),
CCOC(=O)c1cc2c(=O)n3ccccc3nc2n(CCCOC)c1=NC(=O)C(C)(C)Oc1ccc(Cl)cc1,2.07% (inactive),
CCC(C)NC(=O)Cn1c(=O)n(-c2ccc(Cl)cc2)c(=O)c2c3c(sc21)CCCC3 (configuration not stated),1.6% (inactive),
CN(C)S(=O)(=O)c1cccc(NC(=O)COC(=O)C2(c3ccccc3F)CCCC2)c1,3.61% (inactive),
CCOc1ccc(NC(=O)CN(Cc2ccccc2)S(=O)(=O)c2ccc(Cl)cc2)cc1,-5.84% (inactive),
Cc1cccc(NC(=O)CN(c2ccc(C(C)C)cc2)S(=O)(=O)c2c(C)nn(C)c2C)c1C,-8.68% (inactive),
O=C(Nc1cccnc1Oc1ncnc2cc(Cl)ccc12)c1ccc(F)cc1,-2.02% (inactive),
CCc1ccccc1NC(=O)N1CCN(C(=O)c2nsc3ccccc23)CC1,-4.65% (inactive),
CC1(C)O[C@@H]2[C@H](O1)[C@@H](CO)O[C@H]2n1c(N2CCCCC2)nc2c(N)ncnc21,-1.84% (inactive),
CC(=O)c1ccc(NC(=O)C2CCN(S(=O)(=O)c3c(C)noc3/C=C/c3ccc(C)cc3)CC2)cc1,1.25% (inactive),
CCN1CCN(C(=O)CSc2ccc(C)cc2)CC1,-14.3% (inactive),
CCOC(=O)C1(Cc2ccccc2C)CCCN(C(=O)CN2C(=O)CSC2=O)C1 (configuration not stated),-15.3% (inactive),
O=C(CSc1cn(CC(=O)N2CCOCC2)c2ccccc12)Nc1ccccc1,-4.95% (inactive),
COc1ccc(CNC(=O)C2=Cc3cccc(OC)c3OC2)cc1OC,0.464% (inactive),
CCOC(=O)C1CCN(c2csc3ccc(C)cc3c2=O)CC1,,7.57 µM (active)
CCCCSc1nnc(-c2ccc(C)cc2)o1,,2.69 µM (active)
Cc1nc(-c2ccc(NC(=O)c3cccs3)cc2)cs1,,0.426 µM (active)
O=C(NCc1ccncc1)c1cccc(NS(=O)(=O)c2ccc(F)c(F)c2)c1,11.6% (inactive),
Cc1ccc(S(=O)(=O)Cc2cc(-c3ccc(Cl)cc3)no2)cc1,-13% (inactive),
CCOc1ccc(C(=O)CCC(=O)NC2=NCCS2)cc1,-14% (inactive),
O=[N+]([O-])c1cccc(C2=NCCS2)c1,-8.97% (inactive),
Cc1ccccc1NC(=O)Cn1c(=O)n(CC2CCC(C(=O)NCCc3ccccc3)CC2)c(=O)c2ccccc21 (configuration not stated),-0.569% (inactive),
Cc1c(CC(=O)NCCCCCC(=O)O)c(=O)oc2cc3occ(-c4ccccc4)c3cc12,,19 µM (active)
